# Experimental data from PubChem BioAssay AID485358 (National Center for Advancing Translational Sciences (NCATS), 2010).
# Hit rate of the full screen: of about 340,000 compounds, about 1,800 (0.53%) were called active.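 Rule for the calls: active = activation over 3 SD above normal in the single-dose calcium agonist read (cut at about 30% in these data); inactive = the rest.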 The list comes from a sample in which actives are over-represented; it also holds similar structures and randomly drawn compounds.
# Biological target: D(2) dopamine receptor (Homo sapiens) (UniProt P14416)
# Sequence (P14416 whole entry, looked up): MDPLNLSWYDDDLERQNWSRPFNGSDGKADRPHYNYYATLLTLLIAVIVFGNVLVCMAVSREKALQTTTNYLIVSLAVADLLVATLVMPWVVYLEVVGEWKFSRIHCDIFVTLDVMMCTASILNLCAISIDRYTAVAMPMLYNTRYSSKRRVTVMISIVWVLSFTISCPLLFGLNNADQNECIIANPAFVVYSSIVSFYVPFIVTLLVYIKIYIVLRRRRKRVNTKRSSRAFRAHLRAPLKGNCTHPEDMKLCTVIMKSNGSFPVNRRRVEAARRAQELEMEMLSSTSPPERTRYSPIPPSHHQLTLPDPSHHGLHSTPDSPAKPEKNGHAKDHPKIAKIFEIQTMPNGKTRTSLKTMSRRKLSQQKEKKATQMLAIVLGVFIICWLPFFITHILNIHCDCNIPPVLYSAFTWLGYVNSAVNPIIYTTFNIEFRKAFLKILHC
# Assay: HTS Assay for Allosteric Agonists of the Human D2 Dopamine Receptor: Primary Screen for Agonists; note: 0% is about no effect
# Conditions: HEK293 T-REx D2 cells, calcium flux agonist mode; at 2 µM; active compounds read high
# Text: NIH Chemical Genomics Center [NCGC] NIH Molecular Libraries Probe Centers Network [MLPCN] MLPCN Grant: NS064831-01 Assay Submitter (PI): David Sibley Dopamine receptors (DARs) are involved in the etiology and/or therapy of a number of neuropsychiatric and endocrine disorders. For instance, all receptor-based antiparkinsonian drugs work via stimulating the D2 DAR subtype whereas all FDA-approved antipsychotic agents are antagonists of this receptor. […] There are three different types of allosteric modulators that we are seeking, two of which will stimulate or augment receptor signaling, allosteric agonists and potentiators, while the third, allosteric antagonists, will attenuate receptor signaling. The present primary screening assay measures compound agonism by tracking calcium flux in a […], inducible Hek293 Trex D2 cell line.
# Freshly passaged cells are plated in 1536 well black, clear bottom plates at a density of 4000 cells/well in 3 ul of complete media containing 1x tetracycline inducer. After an overnight incubation at […] in 5% CO2, cells are loaded with 2 ul of the no wash Calcium Assay Kit (ABD Bioquest) and incubated at room temperature for 30 to 90 minutes. Agonist read: A 10 cycle (1 second/cycle) baseline measurement is taken and then the FDSS online 1536 pintool delivers 23 nl of compound library (as well as dopamine controls) to the plate. The plate is measured for kinetically at 1 cycle/sec for 180 seconds and is considered to be the agonist portion of the assay (eg, compounds which activate a positive calcium response during this portion are flagged as potential agonists). Following the 180 second read, 1 ul of either an EC20 (positive modulation assay) or EC80 (negative modulation assay) is delivered by an onboard pipette head. Measurements are taken kinetically for an additional 180 seconds.
row,SMILES,activation
1,Oc1cc2c(cc1CN1CCN(c3ccccc3)CC1)OCO2,83.3% (active)
2,COc1ccc(CN2CCN(c3ccccc3F)CC2)c(OC)c1,71.7% (active)
3,O=C(CCC(=O)N1C[C@H]2C[C@@H](C1)c1cccc(=O)n1C2)NCc1ccccc1C(F)(F)F,0.976% (inactive)
4,COC(=O)C1=C(c2ccc(F)cc2OCc2ccccc2)C[C@@H]2CC[C@H]1N2C(=O)NCc1ccc(OC)c(OC)c1,-0.652% (inactive)
5,Fc1ccc(N2CCN(Cc3ccc4c(c3)OCO4)CC2)cc1,6.76% (inactive)
6,Cc1nnc(NC(=O)c2cccn(Cc3cccc(F)c3)c2=O)s1,0.455% (inactive)
7,CCc1ccc(OCC(=O)N2CCN(CC(=O)Nc3ccccc3Cl)CC2)cc1,1.2% (inactive)
8,COc1ccccc1CN1CCN(C(=O)Cc2ccccc2)CC1,0.485% (inactive)
9,CCOC(=O)C1(CCc2ccccc2)CCN(Cc2ccco2)CC1,0.433% (inactive)
10,COC(=O)C1=C(c2ccc3ccccc3c2)C[C@@H]2CC[C@H]1N2C(=O)NCCO,-0.422% (inactive)
11,COC(=O)C1=C(c2cccc(OCc3ccccc3)c2)C[C@@H]2CC[C@H]1N2C(=O)NNCc1ccccc1,-0.13% (inactive)
12,CC(C)c1ccc(O)c(CN2CCN(c3ccccc3)CC2)c1,-1.71% (inactive)
13,Cc1cccc(Cn2cccc(C(=O)Nc3ccc4c(c3)OCCO4)c2=O)c1,0.0946% (inactive)
14,Fc1cccc(F)c1CN1CCN(Cc2c(F)cccc2F)CC1,1.26% (inactive)
15,CCOC(=O)C1(Cc2ccc(Cl)cc2)CCN(C(C)CCn2cccn2)CC1 (stereo not given),72.7% (active)
